Only some compounds are listed: those with a hit (about 12% of all), similar ones and a draw of the others.
Gal4-VP16 FLuc = inhibits Gal4-VP16 luciferase reporter, ROR gamma counter-screen | Potency, µM (series often up to 53.6 µM), hits mostly inhibitors | hit rate 3.5% among 310,000 | Drosophila S2 Gal4-VP16 UAS-luciferase, luminescence, 20 h;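 note: Gal4-VP16 expression switched on by copper sulfate through the metallothionein promoter; nearly all actives have a fitted effect of over 50% in size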
PLK1 PBD inh = inhibitors of human PLK1 polo-box domain binding; hit rate 2.8% among 360,000; Potency, µM, usual class: inhibitors; Plk1 PBD binding of FITC phosphopeptide, fluorescence polarization; AID 720504; P53350; note: series mostly up to about 57 µM; nearly all actives have a fitted effect of over 65% in size
Target sequence (P53350 whole entry, looked up, the tested form may be a part): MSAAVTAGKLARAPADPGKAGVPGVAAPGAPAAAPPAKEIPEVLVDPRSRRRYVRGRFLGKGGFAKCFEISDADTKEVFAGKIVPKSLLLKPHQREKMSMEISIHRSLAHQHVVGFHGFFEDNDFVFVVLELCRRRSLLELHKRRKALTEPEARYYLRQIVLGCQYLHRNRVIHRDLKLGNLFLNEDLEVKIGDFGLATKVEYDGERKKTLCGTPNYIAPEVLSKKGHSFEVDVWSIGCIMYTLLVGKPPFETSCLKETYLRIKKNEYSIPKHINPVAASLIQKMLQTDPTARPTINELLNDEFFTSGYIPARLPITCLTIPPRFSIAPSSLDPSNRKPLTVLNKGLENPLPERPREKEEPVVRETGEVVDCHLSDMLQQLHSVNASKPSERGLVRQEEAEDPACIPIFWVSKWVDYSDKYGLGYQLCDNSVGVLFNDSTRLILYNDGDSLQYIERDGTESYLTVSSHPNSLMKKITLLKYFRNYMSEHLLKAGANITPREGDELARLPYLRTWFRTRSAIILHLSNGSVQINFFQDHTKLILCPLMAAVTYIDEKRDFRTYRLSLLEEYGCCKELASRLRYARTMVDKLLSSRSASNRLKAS
RORg inh = ROR gamma (mouse) transcription inhibition. Drosophila S2 Gal4-RORgamma UAS-luciferase reporter, 20 h. hit rate 5.4% among 310,000. AID 2551. Potency, µM (highest dose often 53.6 µM), most hits filed as inhibitors; note: nearly all actives have a fitted effect of over 60% in size
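Schneider cells (Drosophila), stable Gal4 DBD–ROR gamma + UAS-luc; 1 hr cmpd preincubation; Cu2+ induction 700 uM final; 20 hr ambient; luminescence.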
Sfp PPTase inh = inhibitors of Bacillus subtilis Sfp phosphopantetheinyl transferase. Biochemical Sfp PPTase activity, qHTS. Q9F4F7. AID 1490. hit rate 3.5% among 310,000. Potency, µM, most hits filed as inhibitors;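 note: the enzyme is Sfp with the accession as filed and its product quenches rhodamine fluorescence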
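Fluorescence-quenching assay: 15 nM Sfp-PPTase preincubated 15 min at room temperature with compound, then 5 uM rhodamine-CoA and 12.5 uM BHQ-2-labelled YbbR peptide added. Fluorescence (ex 525/em 598 nm) read at start and after 30 min; difference gives rate.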
ALDH1A1 block = inhibitors of human aldehyde dehydrogenase 1A1 | P00352 | Purified ALDH1A1, NADH fluorescence, propionaldehyde substrate | Potency, µM (doses to about 75.3 µM), actives largely listed as inhibitors | hit rate 7.3% among 220,000 | AID 1030; active = well fitted inhibition curve with a large enough effect, not every such curve was filed as active; inconclusive = small, poorly fitted or top-dose-only effect, or another doubt; inactive = no such curve, though single readings can be large or run the other way
Hits are given with their value; . = inactive; ? = inconclusive; / = no result given; ! = not confirmed by another sample; [ ] = remark or other dose. Unless noted, calls come from the whole dose curve; as a rule, active = well fitted curve in the direction sought with a large enough effect; inconclusive = small, poorly fitted or top-dose-only effect, or another doubt; inactive = no such curve, though single readings can be large; an effect the other way counts as inactive or inconclusive.

SMILES	Gal4-VP16 FLuc	PLK1 PBD inh	RORg inh	Sfp PPTase inh	ALDH1A1 block
O=S(=O)(Nc1cccc(CCc2ccccn2)c1)c1ccc2ccccc2c1	2.5µM	.	7.9µM	.	.
C=CCSc1nc2c(c(=O)[nH]c(=O)n2C)n1Cc1ccc(C)cc1	.	21µM	?	.	.
Cc1ccccc1CNc1nc(N)n(-c2ccccc2)n1	.	.	.	.	.
O=C(NCCN1CCCC1)c1ccc(Cn2c(=S)[nH]c3ccc(Br)cc3c2=O)cc1	.	.	.	.	.
Nc1ccc(S(=O)(=O)Nc2nc3ccccc3o2)cc1	.	?	.[1.91 µM]	50.1µM	/
CCOc1ccc(C(=O)NC(=S)Nc2ccc(N3CCC(C)CC3)cc2)cc1[N+](=O)[O-]	?	.	0.4µM	.	7.9µM
Cc1ccc(S(=O)(=O)NC2CCCCC2)c2nsnc12	.	.	.	.	16µM
CC(C)CCC[C@@H](C)[C@H]1CC[C@H]2[C@@H]3CC=C4C[C@@H](O)CC[C@]4(C)[C@H]3CC[C@]12C	.	/	.	.	.
Clc1cccc(Cl)c1Cn1cnc(=NCc2ccco2)c2[nH]cnc21	?	.	17.8µM	.	.
COc1ccc(N(Cc2cc(=O)[nH]c3ccccc23)C(=O)c2ccco2)cc1	.	.	.	56.2µM	14.1µM
CC(=O)Nc1ccc(N2C(=O)CC(N3CC(C)OC(C)C3)C2=O)cc1 (stereo not drawn)	.	.	.	.	7.94µM
Cc1ccc(Cl)cc1NC(=O)CCC(=O)NCc1ccco1	.	.	.	.	/
Clc1ccc(CNc2ccc(CNc3ncn[nH]3)cc2)cc1	.	.	.	.	.
COc1ccc2[nH]c(=O)c(CN(C(=O)c3cccnc3)c3ccccc3C)cc2c1	.	.	.	.	/
O=C(NCc1ccco1)c1cccc2c1C(=O)c1ccc(N3CCC(N4CCCCC4)CC3)cc1S2(=O)=O	/	.	/	/	/
CC1/C=C/C=C/C=C/C=C/C=C/C=C/C=C/C(OC2OC(C)C(O)C(N)C2O)CC2O[C@@](O)(CC(O)CC(O)C(O)CCC(O)CC(O)CC(=O)OC(C)[C@H](C)C1O)CC(O)C2C(=O)O (stereo partly drawn)	.	/	.	.	?
COc1ccccc1C(=O)NC(=S)Nc1ccc(NC(=O)c2ccco2)cc1	.	.	?	.	12.6µM
O=C(Nc1ccc(Oc2ccccc2)cc1)c1csc([C@H]2C[C@H](O)[C@@H](CO)O2)n1	/	.	/	/	/
CN(C)CCCNC(=O)OC1CC2CC1[C@H]1CCCCN1C2=O (stereo partly drawn)	/	.	/	/	/
Cc1cc(Cl)ccc1OCC(=O)NNC(=O)c1cnccn1	?	.	7.1µM	.	.
CCNC(=O)CCn1nc(-c2ccc(C)cc2)c2ccccc2c1=O	.	30µM	?	.	/
S=C(NCc1ccccc1)NN1CCOCC1	.[10 µM]	.	?	.	.
Cc1cc(C(=O)N[C@H](c2ccccc2)[C@@]2(C)C[C@@H]2[C@@H](C)C(=O)Nc2ccc3ccccc3c2)no1	.	.	.	.	12.6µM
O=C1C=CC2(OCCCO2)C(Br)=C1CO	?	/	?	.	.
CC1CCC(C(=O)O)([C@H](Br)C(=O)O)CC1 (stereo partly drawn)	/	/	/	/	.[13.5 µM]
SMILES	Gal4-VP16 FLuc	PLK1 PBD inh	RORg inh	Sfp PPTase inh	ALDH1A1 block
Clc1ccc(-c2nnc(-c3ccco3)nc2N2CCCCC2)cc1	.	?	.	?	2.2µM
CC1=C(C(=O)N(C(C)C)C(C)C)CC(CC(=O)NCc2cccc3ccccc23)C(=O)N1Cc1ccc(F)cc1 (stereo not drawn)	/	.	/	/	/
COc1ccc(-c2cnnc(N/N=C/C(C)=C/c3ccccc3)n2)cc1	.	/	.	.	.
COc1ccc(OC)c(CCNC(=O)Cn2nc(C)c3c(C)n(-c4ccc(C)cc4)nc3c2=O)c1	?	.	.	.	/
CCOC(=O)c1cc(C#N)c(N2CCN(C(=O)c3ccccc3)CC2)nc1C(F)(F)F	.	.	.	.	13µM
Cc1ccc(N2C(=O)C(F)(F)C2c2ccccc2)cc1 (stereo not drawn)	.	.	.	.	.
O=C(Nc1ccc(OCc2ccccc2)cc1)Nc1nnc([C@H]2C[C@H](O)[C@@H](CO)O2)s1	/	.	/	/	/
Cc1cc2ccccc2c[n+]1CC(O)C[n+]1cc2ccccc2cc1C	/	/	/	/	.[13.5 µM]
COc1ccc(-n2c(N)c(-c3nc4ccccc4n3C)sc2=S)cc1	.	.	6.31µM	.	?
CC(C)(C)C(=O)NC(=S)Nc1ccccc1F	?	.	12.6µM	.	?
COc1ccccc1CN(C)CC(=O)Nc1cccc2ccccc12	.	.	.	.	/
Cc1ccccc1-c1cncnc1NCc1ccccc1	.	/	.	.	?
Cc1ccc(NC2=C(N3CCCCC3)C(=O)c3ccccc3C2=O)cc1	?	.	.	.	.
CC(C)NC(=O)N1CC2(CCN(C(=O)c3ccco3)CC2)C1	.	/	.	.	?
Cc1ccc(NC(=O)CSC2=NN3CCCC(=O)N=C3S2)c(C)c1	.	.	.	.	?
COc1ccccc1NC(=O)C(C)N(C)CC(=O)Nc1cccc2ccccc12 (stereo not drawn)	/	.	/	/	/
CCC(C)Sc1nc2c(c(=O)[nH]c(=O)n2C)n1CC(O)COc1ccccc1C (stereo not drawn)	.	11µM	.	40µM	14µM
Fc1ccc(-c2c[nH]c(=S)n2Cc2ccccc2)cc1	1.4µM	.	0.63µM	?	0.35µM
CC(=O)Nc1nc(C)c(-c2csc(Nc3ccc(O)cc3)n2)s1	.	.	?	35.5µM	25.1µM
C=CCNC(=O)C1CC(=O)N(c2ccc(OCC(=O)Nc3ccc(Cl)cc3)cc2)C1 (stereo not drawn)	.	?	.	.	/
ONCc1ccccc1	.	/	.	13µM	/
C/C(=N\NC(=O)c1cccc(N/N=C(\C)c2ccncc2)c1)c1ccncc1	.	27µM	.	.	?
O=C(CCCOc1ccccc1)NC(=S)Nc1ccccc1	?	?	10µM	.	10µM
Cc1ccc(-c2ccc(/C=C3\SC(N4CCOCC4)=NC3=O)o2)cc1	.	.	.	40µM	?
O=C(COc1ccc(F)cc1)c1c(O)cc(O)cc1O	?	.	2µM	.	/
SMILES	Gal4-VP16 FLuc	PLK1 PBD inh	RORg inh	Sfp PPTase inh	ALDH1A1 block
CCOC(=O)C1(Cc2ccccc2C#N)CCCCC1=O (stereo not drawn)	/	.	/	/	/
COC(=O)c1ccc(OCC2c3cc(OC)c(OC)cc3CCN2C(C)=O)cc1 (stereo not drawn)	.	.	.	.	.
Cc1cnn(CCC(=O)NNC(=S)Nc2cccc(Cl)c2)c1	?	.	0.355µM	.	?
CSc1ccc(C(O)c2ncc(-c3ccccc3Cl)[nH]2)cc1 (stereo not drawn)	/	.	/	/	/
COc1ccc(/C=N/Nc2ncnc(Cl)c2N)cc1OC	?	.	?	32µM	?
C/C(=N\Nc1cccc(C(F)(F)F)c1)c1ccc(O)cc1	.	.	.	.	20µM
O=C1CC/C=C\C[C@@H](CC(=O)N(CCO)Cc2ccccc2)C(=O)N2CCC[C@H]2CO1	/	.	/	/	/
COC(=O)c1ccc(C(NC(=O)OCc2ccccc2)/C(C)=C/[C@@H](C)C(=O)N2CCN(C)CC2)cc1 (stereo partly drawn)	.	/	.	.	?
C=C(C)C(=O)N1CC2(CC(c3cccc(NC(=O)/C=C\C=C/C)c3)=NO2)C[C@H]1C(N)=O (stereo partly drawn)	.	24µM	.	20µM	/
COc1cccc(/C=C2/C(=O)NN(c3ccc(C)c(C)c3)C2=O)c1	.	6µM	.	.	/
CCCc1nc2c(sc3nc4c(cc32)COC(C)(C)C4)c(=O)n1CCN(CC)CC	.	.	.	.	18µM
Cc1cc(Cl)ccc1NC(=S)NCCc1ccc(Cl)cc1	5.01µM	.	6.31µM	.	/
Cc1cc(/C=C2/SC(=S)N(c3ccc([N+](=O)[O-])cc3)C2=O)c(C)n1-c1cccnc1	0.89µM	.	3.2µM	.	1.3µM

Screening data deposited in PubChem BioAssay by National Center for Advancing Translational Sciences (NCATS).
